The list is not random: actives were taken first. Their share in the collection is about 12%.
ROMK mod: modulates human ROMK potassium channel activity; P48048; Tet-inducible ROMK, thallium flux fluorescence; actives lie on both sides; B-score at 10 µM; 2% of 130,000 active; AID 1918;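 active means signal ratio slope over the read window, or its plate-corrected B-score, at least 3 SD from the plate mean, either direction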;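 further: B-score of the F/F0 ratio slope over 7 to 12 s after thallium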
Insulin prom up: MIN6 insulin promoter up-regulation; MIN6 insulin promoter-GFP reporter, high-content imaging; hits give high values; z-score at 5 µM; 0.3% of 190,000 active; AID 1625;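 active means z-score above 3 at 5 µM with at least 500 cells counted in the well; inconclusive means wells under 500 cells, flagged as cytotoxic or low count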
WT yeast gro inh: growth inhibition of WT yeast, mitochondrial fusion screen; 2.1% of 190,000 active; inhibition, % at 10 µM; mitochondrial fusion phenotypic screen, WT strain; AID 1362; in the data active means inhibition above about 58%; tested in S. cerevisiae
Lmaj promast: inhibitors of Leishmania major promastigote growth | Leishmania major promastigotes, resazurin fluorescence viability | inhibition, % at 10 µM | 9% of 200,000 active; in the data active means inhibition above about 50%;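 further: promastigotes grown with compound for 44 hours at 28 °C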
KCC2 mod: modulates chloride dependent transport by human KCC2 | KCC2 cells, thallium flux FluoZin-2 fluorescence | B-score of Tl+ flux slope (higher = more flux/activation; lower = inhibition) at 10 µM | AID 1456 | 2.2% of 190,000 active | Q9H2X9;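 active means thallium flux slope and its plate-corrected score both differing from the plate sample mean at a set confidence after two filtering rounds, in either direction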;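 further: slope of fluorescence scaled to starting intensity during 10 to 20 s after thallium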
Target sequence (Q9H2X9 whole entry, looked up): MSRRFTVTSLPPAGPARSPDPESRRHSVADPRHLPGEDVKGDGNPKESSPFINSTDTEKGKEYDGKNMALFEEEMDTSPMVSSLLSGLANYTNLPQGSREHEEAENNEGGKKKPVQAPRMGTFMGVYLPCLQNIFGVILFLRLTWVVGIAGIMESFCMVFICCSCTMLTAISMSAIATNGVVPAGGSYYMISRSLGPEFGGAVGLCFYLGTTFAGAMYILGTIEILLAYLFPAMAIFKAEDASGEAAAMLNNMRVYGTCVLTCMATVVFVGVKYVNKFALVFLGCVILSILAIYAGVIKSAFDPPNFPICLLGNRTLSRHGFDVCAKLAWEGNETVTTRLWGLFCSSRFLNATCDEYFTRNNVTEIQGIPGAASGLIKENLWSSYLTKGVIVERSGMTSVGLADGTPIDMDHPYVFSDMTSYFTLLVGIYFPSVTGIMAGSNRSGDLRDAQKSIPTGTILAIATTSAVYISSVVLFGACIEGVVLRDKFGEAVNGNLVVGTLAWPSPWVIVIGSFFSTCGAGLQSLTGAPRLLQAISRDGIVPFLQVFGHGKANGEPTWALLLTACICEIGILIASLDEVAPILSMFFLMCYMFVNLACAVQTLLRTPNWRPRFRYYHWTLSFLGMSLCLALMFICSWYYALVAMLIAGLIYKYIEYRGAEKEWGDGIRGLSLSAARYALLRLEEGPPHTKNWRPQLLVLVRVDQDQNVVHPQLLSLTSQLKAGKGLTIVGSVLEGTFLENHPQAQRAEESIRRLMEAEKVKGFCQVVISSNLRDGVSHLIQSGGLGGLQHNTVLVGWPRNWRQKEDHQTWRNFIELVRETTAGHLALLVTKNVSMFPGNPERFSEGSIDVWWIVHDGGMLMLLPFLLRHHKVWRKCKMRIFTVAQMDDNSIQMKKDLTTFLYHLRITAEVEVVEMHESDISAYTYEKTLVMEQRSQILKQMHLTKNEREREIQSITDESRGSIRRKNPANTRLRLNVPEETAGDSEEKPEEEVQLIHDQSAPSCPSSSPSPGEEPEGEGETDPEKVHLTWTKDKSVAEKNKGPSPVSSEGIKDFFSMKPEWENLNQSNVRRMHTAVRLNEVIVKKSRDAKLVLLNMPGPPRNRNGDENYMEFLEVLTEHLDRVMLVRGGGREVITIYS
INS promoter inh: TRM-6 insulin promoter activity inhibition | TRM-6 cells (human fetal islet line), insulin promoter-eGFP reporter, imaging; reporter expression induced with tamoxifen | inhibition, % at 2 µM | AID 1273 | 0.9% of 130,000 active;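 active means inhibition above the mean plus 3 SD, with well images judged a real hit on visual review, cut at about 60% in these data, passing the limit was not always enough; inconclusive means inhibition over the cutoff but images rejected on review; inactive means inhibition not above the cutoff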
KCC2 secondary: confirmation of human KCC2 transport modulators | shares compounds with KCC2 mod | HEK293-KCC2, thallium flux, FluoZin2 fluorescence; hits give high values | normalised thallium flux (F/F0 slope) at 10 µM | 15% of 3,700 active;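 active means thallium flux slope above the same plate's solvent-only control mean plus 3 SD; inconclusive means the two replicate wells disagree; inactive means no significant difference from solvent-only control wells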
KCC2 bumet counter: thallium flux persisting under bumetanide in KCC2 cells, counter-screen secondary assay | shares compounds with KCC2 mod | HEK293-KCC2 + bumetanide/ouabain, thallium flux FluoZin2; hits give high values | normalized thallium flux at 10 µM | 49% of 3,700 active | AID 1714;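 active means thallium entry rate above the same plate's blocked-transporter control wells by more than 3 SD; inconclusive means the two repeat wells disagree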;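 further: raw slope of fluorescence over initial fluorescence between 10 and 20 s after thallium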
KCC2 sec2: confirmation of human KCC2 transport modulators. shares compounds with KCC2 mod. HEK293-KCC2, thallium flux FluoZin2 fluorescence; actives lie on both sides; F/F0 rise rate, 10–20 s post-thallium. normalized thallium flux at 10 µM. 23% of 3,700 active. AID 1715;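 active means thallium flux slope more than 3 SD above or below the plate's solvent-only control mean, mostly below; inconclusive means the two repeat wells disagreed; inactive means no significant shift from solvent-only controls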;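 further: raw slope with 0.1% DMSO as baseline and bumetanide as block control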
HEK counter1: counter-screen for KCC2 modulators: effect in parental HEK293 cells; shares compounds with KCC2 mod; thallium flux FluoZin2, ouabain; baseline-ratio fluorescence slope, 10–20 s after thallium; thallium flux rate (normalised fluorescence) at 10 µM; 46% of 3,700 active; AID 1716;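 active means thallium flux rate significantly above the same plate's solvent-only control wells, beyond their mean plus 3 SD; inconclusive means the two replicate wells gave conflicting results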
KCC2 ouabain: KCC2 (human) modulation, ouabain retest. shares compounds with KCC2 mod. raw Tl+ flux slope (below DMSO = inhibition, above = activation) at 10 µM. 48% of 3,700 active. AID 1717. HEK293-KCC2, thallium flux FluoZin2 fluorescence; bidirectional: low = inhibitor, high = activator;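 active means thallium flux slope beyond 3 SD from same-plate DMSO control mean in most replicates, usually higher, sometimes lower; inconclusive means repeat tests gave conflicting results; inactive means no significant difference from controls in most replicates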;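 further: slope of initial-normalized fluorescence between seconds 10 and 20 after thallium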
HEK counter2: parental HEK flux effect, counter-screen 2; shares compounds with KCC2 mod; HEK293 parental, thallium flux FluoZin-2 fluorescence slope; thallium flux slope at 10 µM; 33% of 3,700 active; AID 1718;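 active means thallium flux slope above the same plate's solvent-control mean plus 3 SD in both duplicate wells; inconclusive means duplicate wells that disagreed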;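 further: run without ouabain in cells lacking the KCC2 cotransporter; slope of fluorescence scaled to its starting value between 10 and 20 s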
The depositor's hits bear a star; u = inconclusive; x = not tested or not shown.

SMILES | ROMK mod | Insulin prom up | WT yeast gro inh | Lmaj promast | KCC2 mod | INS promoter inh | KCC2 secondary | KCC2 bumet counter | KCC2 sec2 | HEK counter1 | KCC2 ouabain | HEK counter2
CC(=O)O/N=C(\N)c1ccc(-c2csnn2)cc1 | x | -0.49 | x | x | 0.522 | x | x | x | x | x | x | x
CN(Cc1ccccc1)S(=O)(=O)c1ccc(Cl)c(C(=O)NCCc2ccccn2)c1 | 0.527 | 0.81 | -6.0 | 6.6 | -4.38* | 0.0 | 0.00732 | 0.00497 | 0.0182* | 0.00676 | 0.012* | 0.00915
Cc1ccc(/C=C2/SC(=O)NC2=S)o1 | 0.39 | 0.07 | -2.0 | 5.0 | 93.7* | -35.3 | u | 0.0704* | 0.0985* | 0.103* | 0.0936* | 0.0991*
CCOCCCNC(=O)C1CCN(S(=O)(=O)N2CCCCC2)CC1 | 0.456 | -0.43 | -0.9 | -2.6 | x | x | x | x | x | x | x | x
OCCn1c(SCCOc2ccccc2)nc2ccccc21 | -0.38 | 1.32 | -6.8 | 0.3 | -1.7 | -5.6 | x | x | x | x | x | x
COc1cc(/C=C/c2noc(-c3ccccc3O)n2)ccc1OC(C)=O | -0.374 | -0.74 | x | x | -5.5* | x | 0.0087 | 0.00694 | 0.0301 | 0.00686 | 0.0205 | 0.00881
Cc1ccc(-n2c(SCc3nnc4n3CCC4)nnc2-c2ccccc2)cc1 | x | -0.64 | -2.5 | 14.8 | 0.095 | -29.0 | x | x | x | x | x | x
NS(=O)(=O)c1ccc(NC(=S)Nc2ccc(C(=O)N3CCCCC3)cc2)cc1 | 0.0039 | x | 8.8 | -2.6 | -0.0616 | x | x | x | x | x | x | x
CC(=O)NCCOC(=O)Nc1cccnc1 | 0.33 | 0.1 | 3.0 | -5.1 | 7.18* | x | 0.00592 | 0.00501 | u | u | 0.0185 | 0.0103
Cn1c(Sc2ccc(C(F)(F)F)cc2[N+](=O)[O-])nnc1-c1ccccc1 | -1.02 | -1.26 | 4.3 | 29.5 | -5.35* | -17.1 | 0.00758 | 0.00633 | 0.0341 | 0.00446 | 0.0187 | 0.0112
COC(=O)CNC(=O)c1cccc(F)c1 | 2.52 | x | -31.1 | -5.9 | x | -11.1 | x | x | x | x | x | x
CCOc1ccc2nc(SC3CC(=O)N(c4ccc(OC)cc4OC)C3=O)sc2c1 (stereo not given) | 1.16 | -0.36 | 24.6 | -4.5 | 5.75* | 21.1 | 0.00695 | 0.013* | 0.0347 | 0.0143* | u | 0.0173*
Cc1cccc(N2CCN(C(=O)Cn3sc4nc(C)cc(C)c4c3=O)CC2C)c1 (stereo not given) | x | 0.5 | 55.4 | -14.4 | x | x | x | x | x | x | x | x
N#Cc1cc2c([nH]c1=S)CCCCCC2 | x | 0.33 | 2.7 | -0.9 | 6.44* | x | 0.0128* | 0.0216* | 0.03 | 0.0134* | u | u
O=c1c2ccc(Cl)cc2nc(-c2ccc([N+](=O)[O-])cc2)n1O | 2.25 | -1.12 | 34.6 | -6.5 | 56.8* | -20.0 | 0.0118* | 0.092* | 0.0594* | 0.065* | 0.0788* | 0.0423*
Cc1ccc(/C=C/C(=O)c2ccccc(=O)c2O)c(C)c1 | -0.771 | 0.52 | 0.4 | 80.7* | 67.7* | -62.5 | 0.013* | 0.0882* | 0.0403* | 0.0562* | 0.0728* | 0.0197*
c1cnc(NCCNc2ncccn2)nc1 | x | -0.31 | -7.4 | -0.5 | x | x | x | x | x | x | x | x
Cc1ccc(O)c(C(=O)CC(=O)c2ccccc2Cl)c1 | x | -0.05 | 55.4 | 95.5* | x | x | u | 0.0644* | 0.0298 | 0.0383* | 0.055* | 0.0123*
Cc1ccc2nc(-c3sc4nc(C)cc(C)c4c3N)[nH]c2c1 | 0.275 | x | 9.8 | -2.4 | -0.0283 | 43.8 | x | x | x | x | x | x
O=Cc1ccc(Sc2nnc(-c3ccccc3)o2)c([N+](=O)[O-])c1 | x | 0.16 | -1.9 | 4.9 | -0.14 | 21.4 | x | x | x | x | x | x
CN1CCN(Cc2c(O)ccc3occ(C(=O)c4ccccc4)c23)CC1 | x | 0.52 | 10.5 | 5.5 | x | x | x | x | x | x | x | x
Cc1nc(CNC(=O)c2ccccc2OC2CCN(S(C)(=O)=O)CC2)cs1 | 1.37 | -0.4 | -10.7 | -1.9 | 1.14 | x | x | x | x | x | x | x
CN(C(=O)COC(=O)c1ccc2c(=O)n3c(nc2c1)CCC3)C1CCS(=O)(=O)C1 (stereo not given) | 0.00939 | -2.99 | 14.0 | -2.9 | -0.178 | x | x | x | x | x | x | x
CCOC(=O)c1ccc(NC(=O)CSc2nc3cccnc3n2C)cc1 | x | x | -4.6 | 1.6 | x | u | x | x | x | x | x | x
O=C(Oc1ccccc1-c1nnco1)c1ccccc1 | -0.444 | -0.19 | 8.2 | -4.5 | 1.25 | 0.0 | x | x | x | x | x | x
SMILES | ROMK mod | Insulin prom up | WT yeast gro inh | Lmaj promast | KCC2 mod | INS promoter inh | KCC2 secondary | KCC2 bumet counter | KCC2 sec2 | HEK counter1 | KCC2 ouabain | HEK counter2
O=C(NCCc1cn2ccccc2n1)c1cc(COc2c(F)cccc2F)on1 | x | -0.61 | 8.4 | 51.6* | -4* | -28.6 | u | u | u | 0.00794 | 0.0163* | 0.00973
CCN(CC)c1ccc(S(=O)(=O)N2CCOCC2)cc1NC(=O)CNCc1ccccc1 | x | -0.27 | x | x | -5.64* | x | 0.00678 | 0.00503 | 0.0292 | 0.00615 | u | 0.00933
CCN(CC)c1ccc(C(=O)Nc2cccc(F)c2)cc1 | x | -1.24 | 5.5 | 7.9 | -3.3* | 9.7 | 0.0185 | 0.00384 | 0.0269 | u | 0.0135 | 0.00943
CC1CCCN(C(=O)c2cccc(S(=O)(=O)Nc3cc(C(F)(F)F)ccc3Cl)c2)C1 (stereo not given) | x | 0.07 | 25.9 | -5.2 | -3.71* | x | 0.00779 | 0.00511 | 0.033 | 0.00758 | 0.0155* | 0.0106
S=c1[nH]nc(COc2ccccc2)n1/N=C/C=C/c1ccco1 | 0.506 | -0.03 | x | x | 16.2* | x | 0.0072 | 0.0498* | 0.0273 | 0.0118* | 0.0282* | u
N#Cc1nc(-c2ccco2)oc1N1CCC(Cc2ccccc2)CC1 | -0.712 | -0.02 | 28.6 | -5.1 | x | -3.1 | 0.00671 | 0.00482 | 0.0251* | 0.00702 | u | 0.011
CON/C=C(\C=Nc1ccc(Cl)cc1Cl)c1ncc(C(F)(F)F)cc1Cl | x | -0.93 | -14.4 | -4.3 | x | 48.4 | x | x | x | x | x | x
Cc1ccc2nc(N/C(=N/S(=O)(=O)c3ccc(F)cc3F)c3ccccc3)sc2c1 | -1.14 | x | 21.7 | 5.4 | 21.5* | x | 0.0164 | 0.00943* | 0.0304 | 0.00959* | 0.0192 | u
